High-throughput results as filed in PubChem.
Rab9 promoter act = activators of Rab9 promoter; Huh7 Rab9 promoter-luciferase reporter, luminescence, 24 h; Potency, µM (highest dose often 9.22 µM), without a hit: top-dose activation, negative = inhibition, most hits filed as activators; 320,000 compounds, 2.8% hits; further: % of control where 0% means no effect; nearly all actives have a fitted effect of over 60% in size
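Huh7 cells stably carrying a Rab9 promoter-luciferase reporter, 1500 cells per well in OP-MEM I with 10% FBS, treated with compound 24 hours at 37C. Luciferase activity read by luminescence after 10 minutes with Amplite reagent.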
ELG1 genotoxic = induces genotoxicity in HEK293T cells with luciferase-tagged ELG1 | Potency, µM (series often up to 46 µM), for the others: at the highest dose activity change, positive = activation, most hits filed as activators | 330,000 compounds, 1.3% hits | AID 504466 | HEK293T ELG1-luciferase reporter, luminescence, 16 h; further: % of control where 0% means no effect; nearly all actives have a fitted effect of over 60% in size
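Quantitative HTS format in 1536-well plates. HEK293T ELG1-luciferase reporter cells receive test compound and are incubated 16 hr at 37 °C, 5% CO2; ONE-Glo added, 30 min room temperature, then luminescence read.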
Luc counter = counter-screen: inhibitors of Kinase-Glo firefly luciferase; Q27757; 200,000 compounds, 0.28% hits; Kinase-Glo luciferase, ATP luminescence, 8 min; Potency, µM (doses to about 38.3 µM), without a hit: at the top dose activity change, negative = inhibition, usual class: inhibitors; further: on the % scale 0 is the no-effect control and ±100 the full control effect; nearly all actives have a fitted effect of over 60% in size
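Recombinant Kinase-Glo luciferase, 10 uM ATP (linear range), luciferin; imidazole pH 7.2 / KCl / MgCl2 / Tween / BSA buffer; 8 min RT; luminescence.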
FLuc modulator = inhibits or activates purified firefly luciferase, miR-21 counter-screen. P08659. AID 588342. Potency, µM (highest dose often 57.5 µM), for the others: at the highest dose activity change, negative = inhibition, usual class: inhibitors. 360,000 compounds, 6.9% hits. purified FLuc, Km substrates, luminescence inhibition;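 further: plate controls were vehicle for no effect and reference inhibitor for full effect; nearly all actives have a fitted effect of over 55% in size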
Target sequence (P08659 whole entry, looked up): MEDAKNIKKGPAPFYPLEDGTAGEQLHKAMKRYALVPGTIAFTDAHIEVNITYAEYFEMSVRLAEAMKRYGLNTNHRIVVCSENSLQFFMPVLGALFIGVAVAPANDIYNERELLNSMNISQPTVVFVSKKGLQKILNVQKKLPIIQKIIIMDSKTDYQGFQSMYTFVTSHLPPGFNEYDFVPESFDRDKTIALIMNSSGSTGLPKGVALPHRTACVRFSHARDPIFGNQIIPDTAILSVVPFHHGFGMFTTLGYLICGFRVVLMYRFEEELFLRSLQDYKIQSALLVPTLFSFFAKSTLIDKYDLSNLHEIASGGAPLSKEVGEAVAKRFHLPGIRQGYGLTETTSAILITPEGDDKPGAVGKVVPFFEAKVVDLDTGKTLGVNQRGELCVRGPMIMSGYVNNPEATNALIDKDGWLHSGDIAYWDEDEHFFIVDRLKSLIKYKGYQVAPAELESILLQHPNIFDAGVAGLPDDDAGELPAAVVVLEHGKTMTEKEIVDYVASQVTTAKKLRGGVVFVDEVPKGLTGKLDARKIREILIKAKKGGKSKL
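Purified P. pyralis luciferase, 10 nM final, with Km-level 10 uM D-luciferin and 10 uM ATP in 50 mM Tris acetate pH 7.5, 10 mM Mg acetate, 0.01% Tween-20, 0.05% BSA; 6-point qHTS titration about 60 µM downward; luminescence read.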
NPC1 prom act = activators of NPC1 promoter; Huh7 NPC1 promoter luciferase reporter, 24 h; Potency, µM (top dose mostly 9.22 µM), without a hit: top-dose activation, most hits filed as activators; 320,000 compounds, 2.4% hits; further: % of control where 0% means no effect; nearly all actives have a fitted effect of over 60% in size
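Huh7 reporter cells (NPC1 promoter driving luciferase) are dosed with compound for 24 h at 37 °C, 5% CO2; luciferase detection reagent is then added and luminescence measured after 10 min at ambient temperature.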
SMN2 splice up = SMN2 splice variant enhancement; HEK293 SMN2-luciferase splicing reporter, luminescence, 30-36 h; Potency, µM (highest dose often 46.1 µM), for the others: top-dose activity change, positive = activation, most hits filed as activators; 210,000 compounds, 2.8% hits; AID 1458; further: % of control where 0% means no effect; nearly all actives have a fitted effect of over 55% in size
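HEK293 cells carry an SMN2 […]–luciferase reporter in which exon 7 inclusion puts luciferase in frame. Cells were plated 10-12 h before compound addition, then incubated 30-36 h at 37C. ONE-Glo luminescence was read; sodium butyrate at 4.5 mM final served as control.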
An asterisk follows results filed as active; ? = inconclusive; . = no result given; [ ] = remark or other dose. Only some compounds are listed: those with a hit (about 7.5% of all), similar ones and a draw of the others. The call rests on the fitted dose curve; in most records, active means well fitted curve in the direction sought with a large enough effect; inconclusive means small, poorly fitted or top-dose-only effect, or another doubt; inactive means no such curve, though single readings can be large; an effect the other way counts as inactive or inconclusive. Potency means the concentration at half of the fitted maximal effect.

SMILES | Rab9 promoter act | ELG1 genotoxic | Luc counter | FLuc modulator | NPC1 prom act | SMN2 splice up
COc1ccccc1/C=C/C(=O)NCCc1ccccn1 | 2.8µM* | ? | . | 13µM* | ? | .
CCOc1ccc(/C=N/NC(=O)c2cc3c(OC)cc(OC)cc3[nH]2)cc1OC | -2% | -9% | . | 15µM* | -2% | .
O=C1c2ccccc2C(Cc2ccnc(F)c2)(Cc2ccnc(F)c2)c2ccccc21 | . | . | 3% | . | . | -3%
CCc1cc(C)cc(OCCNC(=O)c2cncc(Br)c2)c1 | -2% | -1% | -1% | 3% | -1% | -16%
CCCN(CCC)S(=O)(=O)c1ccc(N2CCCCS2(=O)=O)cc1 | . | . | . | -7% | . | .
C=CCn1cc(C(=O)NCCCN(CC)CC)c(=O)c2cc(S(=O)(=O)N3CCC(C)CC3)ccc21 | -2% | -1% | . | 0% | -1% | .
CC(=O)Nc1nc2ccc(-c3nc4ccccc4o3)cc2s1 | 4.5µM* | ? | 2% | 3.4µM* | 2.2µM* | 5µM*
Brc1ccccc1-n1nnc(-c2nccs2)n1 | 1.4µM* | 8.2µM* | . | 7.6µM* | 2.5µM* | .
COc1ccc(N(CC(=O)Nc2cccc(C(C)=O)c2)S(=O)(=O)c2ccccc2)c(OC)c1 | . | . | . | -8% | . | -8%
O=C(Nc1ccc(-c2nc3cc(Cl)ccc3o2)cc1)c1cc(Br)ccc1Cl | . | . | . | ? | . | -7%
COc1cc(/C=N/Nc2ccc(S(N)(=O)=O)cc2[N+](=O)[O-])cc(OC)c1O | -4% | 3% | . | ? | 2% | .
Cc1cc(NC(=O)N(C)CCc2c(C)nn(C)c2C)ccc1Br | . | . | . | -11% | . | .
COC(=O)[C@H]1C[C@@H]1[C@H](NC(C)=O)c1ccccc1 | . | . | -2% | . | . | 9%
COc1ccc(-n2nc(C(=O)Nc3ccc(C(C)=O)cc3)nc2-c2ccccc2)cc1 | . | . | . | -3% | . | .
C/C(=N/OC(=O)c1ccc(C(F)(F)F)cc1)c1oc(C)nc1C | 3% | 2% | . | 12µM* | 0% | .
COc1cccc(C(=O)NCC(c2ccc(N(C)C)cc2)N2CCc3ccccc32)c1 (stereo not drawn) | . | . | . | -3% | . | .
CCn1cnc2cc(NC(=O)c3ccco3)ccc21 | 1.6µM* | 18µM* | -16% | 11µM* | 2.8µM* | 5µM*
COc1ccc(NC(=O)[C@@H](c2ccccc2)N2Cc3ccccc3C2=O)cc1OC | . | . | . | 4% | . | 22%
O=c1c2ccccc2sn1-c1cc(S(=O)(=O)N2CCOCC2)ccc1N1CCCC1 | -2% | -1% | -3% | 5.4µM* | 12% | 14%
COc1cccc2cc(-c3nc(-c4cccs4)cs3)c(=O)oc12 | 3.5µM* | ? | 1% | 5.4µM* | 3.5µM* | 14µM*
CC(C)Oc1ccc(C(=O)N(Cc2ccco2)c2ccccn2)cc1 | . | . | . | -7% | . | .
COc1cc(OC)cc(C(=O)Nc2cccc(-c3ccc4nncn4n3)c2)c1 | -9% | -4% | 3% | 0% | -7% | 1%
CC(C)C[C@@H](CC(=O)N[C@@H](CCCN)CC(=O)N[C@@H]1CCCC[C@H]1C(=O)N[C@H](CC(=O)N[C@@H](CCC(=O)O)CC(=O)O)CC(C)C)NC(=O)[C@@H]1CCCC[C@H]1N | . | . | -1% | . | . | 6%
C=C(C)C(=O)C1CCCCC1 | . | . | 0% | . | . | -1%
CCOc1cc(/C=N/Nc2cccc(C(=O)O)c2)ccc1OC(=O)c1ccccc1 | 0.1µM* | ? | -1% | 17µM* | 0.089µM* | 1µM*
SMILES | Rab9 promoter act | ELG1 genotoxic | Luc counter | FLuc modulator | NPC1 prom act | SMN2 splice up
Cc1cc(C)n(-c2nc3c(c(=O)[nH]c(=O)n3C)n2Cc2ccccc2)n1 | 4% | 3% | 2% | -1% | 0% | -6%
Cc1[nH]c2ccccc2c1C(=O)CSC(=S)N1CCCCC1 | ? | ? | -6% | 9.5µM* | ? | 8.9µM*
CCc1ccc2occ(CC(=O)N(Cc3ccccc3)C3CCS(=O)(=O)C3)c2c1 (stereo not drawn) | . | . | . | -15% | . | -3%
Cn1cc(/C=C2\SC(=O)N(c3ccccc3)C2=O)c2ccccc21 | 4µM* | ? | -1% | -7% | 3.5µM* | ?
O=C(Nc1nnc(S(=O)(=O)N2CCOCC2)s1)c1ccc(F)cc1 | 15% | 2% | . | -6% | 3% | .
CCOC(=O)C1CCN(C(=O)c2cn(-c3ccccc3)nc2-c2cccnc2)CC1 | 4% | 1% | -1% | 13µM* | 1% | -2%
Cc1cccc(/C(N)=N/OC(=O)Cc2ccccc2)c1 | 20% | ? | -3% | 15µM* | 14% | 11%
CCOc1ccc(-c2nnc(-c3ccccc3)o2)cc1 | 0.71µM* | ? | -16% | 1.1µM* | 1.6µM* | 0.56µM*
COC(=O)CCC(=O)COc1ccc(OC)cc1C#N | 2.5µM* | ? | . | ? | ? | .
COc1cccc(NC(=O)c2cc3ccccc3oc2=O)c1 | 2.5µM* | 0.92µM* | . | 0.24µM* | 1.4µM* | .
COc1ccc(C(=O)/C=C/c2cc(OC)c(O)c(OC)c2)c(F)c1 | -17% | -2% | 0% | 19µM* | 0% | .
COCC(=O)Nc1nnc(-c2ccc(C(C)(C)C)cc2)s1 | 0.56µM* | 3.7µM* | 1% | 1.9µM* | 1.1µM* | 8.9µM*
COc1ccc(NC(=O)CSc2nc(-c3cccc(C)c3)[nH]c2-c2ccccc2)cc1OC | . | . | . | -18% | . | -22%
COc1cccc(OC)c1C(=O)Nc1cccc(-c2nc3ccccc3[nH]2)c1 | -2% | -1% | -6% | -2% | -2% | .
COc1ccc(NC2=C(C)C(=O)CC2)cc1 | 1% | 18µM* | -6% | 3% | -4% | ?
Fc1ccc(CSc2nc3ccccc3[nH]2)c2ccccc12 | 17% | 5% | -5% | 24µM* | 0% | -5%
O=C(NC1CCCC1)c1cc(-c2ccc(Cl)cc2)on1 | 1.8µM* | 4.6µM* | . | 2.7µM* | 1.4µM* | .
